From ChEMBL document CHEMBL1201862, “PubChem BioAssay data set” (2004) come the findings set out here.

Among all 350,000 compounds or so, about 700 (0.2%) were called active. This is one part of a sample in which actives are shown more often than they occur. The calls are words filed in the database; no cut-off is given here.

For this assay, the target named is RecQ-like DNA helicase BLM (Homo sapiens) (UniProt P54132). Description: qHTS Assay for Inhibitors of Bloom's syndrome helicase (BLM). It counts as functional.
Sequence of RecQ-like DNA helicase BLM (Homo sapiens) (P54132 whole entry): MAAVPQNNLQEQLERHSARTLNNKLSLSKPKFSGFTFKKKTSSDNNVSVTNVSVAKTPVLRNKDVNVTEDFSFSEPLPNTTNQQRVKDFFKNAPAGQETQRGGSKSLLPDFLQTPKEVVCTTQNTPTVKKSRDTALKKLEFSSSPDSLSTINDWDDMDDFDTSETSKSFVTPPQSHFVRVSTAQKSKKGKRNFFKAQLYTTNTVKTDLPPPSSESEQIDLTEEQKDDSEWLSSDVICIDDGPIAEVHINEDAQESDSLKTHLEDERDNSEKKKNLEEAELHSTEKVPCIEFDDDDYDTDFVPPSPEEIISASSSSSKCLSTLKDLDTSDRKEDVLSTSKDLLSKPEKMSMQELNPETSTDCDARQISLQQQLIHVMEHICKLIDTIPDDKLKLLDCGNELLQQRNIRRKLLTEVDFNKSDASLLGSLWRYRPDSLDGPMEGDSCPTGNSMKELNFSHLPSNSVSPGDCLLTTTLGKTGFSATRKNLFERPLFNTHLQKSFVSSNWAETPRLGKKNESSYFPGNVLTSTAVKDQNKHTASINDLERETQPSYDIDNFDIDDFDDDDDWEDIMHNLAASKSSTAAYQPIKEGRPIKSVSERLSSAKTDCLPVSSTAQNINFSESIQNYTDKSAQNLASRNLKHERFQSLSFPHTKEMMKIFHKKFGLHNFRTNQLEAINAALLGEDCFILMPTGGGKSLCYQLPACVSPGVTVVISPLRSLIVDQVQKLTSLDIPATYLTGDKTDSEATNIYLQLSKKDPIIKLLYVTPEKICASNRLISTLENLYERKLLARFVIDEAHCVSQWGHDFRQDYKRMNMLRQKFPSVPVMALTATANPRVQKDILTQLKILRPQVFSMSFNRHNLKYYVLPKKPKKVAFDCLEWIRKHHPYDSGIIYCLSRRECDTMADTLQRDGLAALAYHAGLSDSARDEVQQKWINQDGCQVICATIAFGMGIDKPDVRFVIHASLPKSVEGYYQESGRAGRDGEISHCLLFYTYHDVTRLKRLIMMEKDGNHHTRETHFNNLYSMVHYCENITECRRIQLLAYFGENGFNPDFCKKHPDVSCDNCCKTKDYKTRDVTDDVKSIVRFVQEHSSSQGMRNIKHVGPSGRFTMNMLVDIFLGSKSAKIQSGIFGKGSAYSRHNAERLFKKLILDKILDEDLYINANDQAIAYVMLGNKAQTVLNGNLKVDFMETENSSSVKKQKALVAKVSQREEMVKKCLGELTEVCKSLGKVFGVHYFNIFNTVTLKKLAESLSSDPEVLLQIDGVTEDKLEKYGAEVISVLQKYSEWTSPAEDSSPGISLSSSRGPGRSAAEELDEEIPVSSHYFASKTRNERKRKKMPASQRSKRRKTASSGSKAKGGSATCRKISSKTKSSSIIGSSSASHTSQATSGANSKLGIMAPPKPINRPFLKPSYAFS
Turning to `N[C@H](Cc1ccc(O)c(O)c1)C(=O)O`, the Potency is 28.2 µM (active).
